# Test results from PubChem BioAssay.
# “And” between values parts separate entries of the source, which are not always exact repeats. Equal values may be shown once. The source made the active and inactive calls.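 The calls were made as follows, unless noted: active = compounds whose cell count with miR-34 switched on is under 0.7 times the count with it off; inactive = the rest.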
# Key:
# [1] = growth inhibition, single agent and combos, cell-based, chromothripsis tumors, cisplatin or BGB combos (AID 1671450); conditions: HDN33 neuroblastoma cells, single agent, at 5 µM, stronger effect = higher value;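 also: cells exposed to compound for four days; 0% = vehicle DMSO and 100% = cell killing by high DMSO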
# [2] = growth inhibition, single agents and combos, ICB984, cell-based, cisplatin or BGB combos, synergistic combos for chromothripsis tumors (AID 1671451; call rule not given here;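 also: cells exposed for 96 hours before readout; 0% = vehicle DMSO and 100% = killing by high DMSO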); conditions: ICB984 medulloblastoma cells, drug combinations, stronger effect = higher value
# [3] = growth inhibition, single agents and combos, HTB85, cell-based, BGB or cisplatin IC20 combos, synergistic combos for chromothripsis tumors (AID 1671453; in the data active = inhibition above about 80%;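 also: cells exposed for 96 hours before readout; 0% = vehicle DMSO and 100% = high DMSO killing control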); conditions: HTB85 osteosarcoma cells, drug combinations, stronger effect = higher value
# [4] = growth inhibition, MDA-MB-436, cell-based, BGB or cisplatin combos, synergistic combos for chromothripsis tumors (AID 1671458; call rule not given here;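 also: cells exposed for 96 hours; 0% = vehicle DMSO and 100% = killing by high DMSO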); conditions: MDA-MB-436 breast carcinoma growth inhibition, drug combinations, stronger effect = higher value
# [5] = compounds altering viability of human ES cells (AID 493140; call rule not given here;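 also: cells exposed to compounds for four days before counting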); conditions: human embryonic stem cell survival screen; stronger effect = higher value
# [6] = P. berghei load reduction in hepatocytes – cell-based, HepG2, luciferase luminescence, HepG2 viability, primary screen (AID 624349; in the data active = parasite load remaining mostly below about 12%, no sharp cut-off; inactive = mostly above about 10%;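 also: 100% = mean of DMSO negative control wells on the same plate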); conditions: P. berghei liver stage in HepG2, luciferase luminescence, concentration not given here; parasite load remaining: stronger effect = lower value; viability: measured here: HepG2 viability without parasites
# [7] = Wnt pathway potentiators raising nuclear beta-catenin – imaging, WNT3A-conditioned medium, mouse C2C12, NPC library, primary screen (AID 1117326; in the data active = nuclear beta-catenin stimulation mostly above about 4.2%, no sharp cut-off; inactive = mostly below about 10%); conditions: stronger effect = higher value
# [8] = stimulators of insulin release from INS-1E, primary screen, cell-based, 5 mM glucose, NPC library (AID 1117329;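 active = compound raises insulin release from rat beta cells at 5 mM glucose, no numeric limit stated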); conditions: rat INS-1E insulin secretion, at 10 µM, stronger effect = higher value
# [9] = growth inhibition of GSK3B-pretreated HCT116 cells – cell-based, CellTiter-Glo, 0.2 to 20 µM (AID 1117336;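 active = compounds lowering colon cancer cell viability after pretreatment blocking the GSK3B kinase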); conditions: HCT116 viability after GSK3B inhibitor, at 20 µM, stronger effect = higher value
# [10] = inhibition of endothelial tube formation, primary screen, imaging, VEGF stimulated, CD31 staining, tube area, NPC library (AID 1117340;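 active = compound that reduces growth-factor-driven endothelial tube area in a mixed cell culture, no cutoff stated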); conditions: VEGF-stimulated ADSC/ECFC co-culture, at 10 µM, stronger effect = higher value
# [11] = GLP1 release stimulators, primary, NCI-H716, NPC library (AID 1117341;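 active = compound raises GLP1 secretion from the human gut endocrine cells, with no numeric limit stated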); conditions: NCI-H716 cells, at 10 µM, stronger effect = higher value
# [12] = HCT116 colon cancer cell growth inhibition, primary screen, CellTiter-Glo luminescence, NPC library (AID 1117342;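 active = compounds that lower survival of HCT116 colon cancer cells in the luminescence readout, no numeric limit stated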); conditions: at 20 µM (top of the series)
# [13] = reduced SW480 viability measured with CellTiter-Glo, NPC library, primary (AID 1117343;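 active = compounds that lower viability of the colon cancer cells in the luminescence readout, with no numeric limit stated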); conditions: CellTiter-Glo luminescence; at 20 µM (top of the series) unless noted
# [14] = NPC library primary testing for decreased DLD-1 cell viability via CellTiter-Glo (AID 1117346;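 active = compounds that lower survival of DLD-1 colon cancer cells in the luminescence readout, no cutoff given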); conditions: DLD-1 viability, CellTiter-Glo luminescence; at 20 µM (top of the series)
# [15] = EMT-state selective cytotoxicity in co-culture – imaging, PC-3E GFP, TEM4-18 mCherry, primary screen (AID 1345086;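 active = compounds killing one labelled cell type while sparing the other, by normalised counts and ratio limits, not self-fluorescent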;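 as to all read-outs here: cells exposed to compound for 72 h before imaging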;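 as to red/green cell ratio (normalised): normalised mesenchymal count divided by normalised epithelial count so high means epithelial killing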); conditions: PC-3E GFP / TEM4-18 mCherry co-culture, imaging cell counts, at 1 µM; for red/green cell ratio (normalised): actives lie on both sides, counts scaled to control wells, 1 = unselective
# [16] = viability loss with induced miR-34 in A549 – imaging, A549 dox-inducible miR-34, nuclei and caspase counts, primary screen (AID 1347080); conditions: A549 miR-34 inducible, Hoechst nuclei count, 48 h
# [17] = MELAS cybrid and Rieske KO viability enhancers – cell-based, MELAS cybrids, Rieske KO mouse fibroblasts, CellTiter-Glo, primary screen (AID 1508586;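 active = mean z-score across replicates of 1.96 or higher in either the MELAS or the Rieske mutant cell line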;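 also: z relative to plate mean and SD of compound and empty wells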); conditions: low glucose
# [18] = molecular target: NAD(+) hydrolase SARM1 (Homo sapiens) (UniProt Q6SZW1); experiment: blocking NAD cleavage by SARM1 SAM-TIR – cell lysate, NAD-Glo luminescence (AID 1508614;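 active = compound whose remaining NAD level is above about 45 nM, limit read from the data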;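 also: higher remaining NAD means stronger inhibition of SARM1 NADase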); conditions: SAM-TIR HEK293T lysate NADase, at 1 µM, stronger effect = higher value
# [19] = measured here: epithelial PC-3E GFP cell survival
# [20] = measured here: mesenchymal TEM4-18 mCherry cell survival
# [21] = stronger effect = lower value, cell number ratio, induced over uninduced
# [22] = measured here: relative caspase fold change +Dox/-Dox
# [23] = measured here: total cells with miR-34 induction, stronger effect = lower value
# [24] = measured here: total cells without miR-34 induction
# [25] = MELAS cybrid survival, CellTiter-Glo 48 h, stronger effect = higher value
# [26] = Rieske KO mouse fibroblast survival, CellTiter-Glo 72 h
# Sequence of NAD(+) hydrolase SARM1 (Homo sapiens) (Q6SZW1 whole entry, looked up): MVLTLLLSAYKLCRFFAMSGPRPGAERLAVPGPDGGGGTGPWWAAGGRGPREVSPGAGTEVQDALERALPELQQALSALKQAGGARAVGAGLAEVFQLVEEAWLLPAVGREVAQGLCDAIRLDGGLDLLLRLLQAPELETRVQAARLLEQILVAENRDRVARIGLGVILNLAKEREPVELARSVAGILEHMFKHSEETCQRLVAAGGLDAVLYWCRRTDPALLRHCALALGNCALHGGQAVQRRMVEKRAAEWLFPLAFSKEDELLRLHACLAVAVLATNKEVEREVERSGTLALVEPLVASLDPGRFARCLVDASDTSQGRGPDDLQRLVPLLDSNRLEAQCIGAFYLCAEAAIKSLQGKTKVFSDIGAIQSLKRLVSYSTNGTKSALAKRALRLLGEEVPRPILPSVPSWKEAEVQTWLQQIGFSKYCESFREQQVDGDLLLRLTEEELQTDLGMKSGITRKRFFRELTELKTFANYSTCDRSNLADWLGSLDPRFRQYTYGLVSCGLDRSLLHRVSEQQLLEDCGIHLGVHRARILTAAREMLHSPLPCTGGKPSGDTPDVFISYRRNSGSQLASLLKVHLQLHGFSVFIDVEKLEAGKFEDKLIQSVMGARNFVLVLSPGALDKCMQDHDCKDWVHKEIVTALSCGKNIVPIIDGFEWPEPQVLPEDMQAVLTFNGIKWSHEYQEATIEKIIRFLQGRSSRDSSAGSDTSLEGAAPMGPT
smiles,measurement,setting,value
O=c1cc[nH]c(=O)[nH]1,inhibition,[1],-52%
same,inhibition,"[2]; BGB IC20 combo, at 0.005 µM",-14.6%
same,inhibition,"[2]; BGB IC40 combo, at 0.005 µM",-47.1%
same,inhibition,"[2]; BGB IC40 combo, at 0.05 µM",-28.5%
same,inhibition,[2]; at 0.5 µM,-27% (inactive)
same,inhibition,"[2]; cisplatin combo, at 0.05 µM",-28.5%
same,inhibition,"[2]; cisplatin combo, at 0.5 µM",-48.6%
same,inhibition,"[2]; cisplatin combo, at 5 µM",-27.5%
same,inhibition,"[2]; measured here: 5 uM single agent, at 5 µM",-5.8%
same,inhibition,[3]; at 0.5 µM,-37.5% (inactive)
same,inhibition,"[3]; measured here: with BGB IC20, at 0.5 µM",-69.8%
same,inhibition,"[3]; measured here: with BGB IC20, at 5 µM",-35.2%
same,inhibition,"[3]; measured here: with cisplatin IC20, at 0.5 µM",-26.2%
same,inhibition,"[3]; measured here: with cisplatin IC20, at 5 µM",-33.2%
same,inhibition,"[3]; single agent, at 5 µM",-19.7%
same,inhibition,[4]; at 0.5 µM,-27.5% (inactive)
same,inhibition,"[4]; measured here: BGB combination, at 0.5 µM",-30.5%
same,inhibition,"[4]; measured here: BGB combination, at 5 µM",-26.1%
same,inhibition,"[4]; measured here: cisplatin combination, at 0.5 µM",-40.8%
same,inhibition,"[4]; measured here: cisplatin combination, at 5 µM",-24%
CC(C)(C)NCC(O)COc1cccc2c1CCC(=O)N2 (centres undefined),survival,[5],7.75 (inactive)
same,parasite load remaining,[6],126% (inactive) and 79.2% (inactive)
same,viability,[6],105% and 76.8%
same,nuclear beta-catenin stimulation,[7]; at 10 µM,0.7% (inactive)
same,nuclear beta-catenin stimulation,"[7]; stimulation, at 2 µM",1.8%
same,insulin secretion stimulation,[8],1.4% (inactive)
same,viability decrease,[9],-25.9% (inactive)
same,tube area decrease,[10],-2.9% (inactive)
same,GLP1 secretion stimulation,[11],1.2% (inactive)
same,inhibition of viability,[12],-1.83% (inactive)
same,viability decrease (inhibition),[13],-26.6% (inactive)
same,viability decrease (inhibition),[14],-8.8% (inactive)
same,red/green cell ratio (normalised),[15],1.13 (inactive)
same,normalised cell number,[15]; [19],1.2
same,normalised cell number,[15]; [20],1.36
same,fold change,[16]; [21],0.805 (inactive) and 0.903 (inactive)
same,fold change,[16]; [22],0.997 and 0.693
same,cell count,[16]; [23],8680 and 7910
same,cell count,[16]; [24],10800 and 8760
same,z-score,[17]; [25],-0.229 (inactive) and 0.6 (inactive)
same,z-score,[17]; [26],-0.22 and -0.0871
same,remaining NAD,[18],10 nM (inactive)
O=C(O)c1cc(-c2ccccc2)nc2ccccc12,nuclear beta-catenin stimulation,[7]; at 10 µM,2.1% (inactive)
same,nuclear beta-catenin stimulation,"[7]; stimulation, at 2 µM",0.6%
same,insulin secretion stimulation,[8],-1.6% (inactive)
same,viability decrease,[9],5.55% (inactive)
same,tube area decrease,[10],1.3% (inactive)
same,GLP1 secretion stimulation,[11],4.2% (inactive)
same,inhibition of viability,[12],-8.1% (inactive)
same,viability decrease (inhibition),[13],27.9% (inactive)
same,viability decrease (inhibition),[14],8.8% (inactive)
same,red/green cell ratio (normalised),[15],0.87 (inactive)
same,normalised cell number,[15]; [19],0.9
same,normalised cell number,[15]; [20],0.78
same,fold change,[16]; [21],0.909 (inactive) and 0.965 (inactive)
same,fold change,[16]; [22],0.94 and 1.19
same,cell count,[16]; [23],8690 and 8580
same,cell count,[16]; [24],9560 and 8890
same,z-score,[17]; [25],-0.261 (inactive)
same,z-score,[17]; [26],-0.139
same,remaining NAD,[18],10 nM (inactive)
CC(C(=O)O)c1ccc2c(c1)Cc1cccnc1O2 (centres undefined),parasite load remaining,[6],27% (inactive)
same,viability,[6],105%
same,nuclear beta-catenin stimulation,[7]; at 10 µM,0.4% (inactive)
same,nuclear beta-catenin stimulation,"[7]; stimulation, at 2 µM",-0.1%
same,insulin secretion stimulation,[8],4.3% (inactive)
same,viability decrease,[9],-8.3% (inactive)
same,tube area decrease,[10],-14.8% (inactive)
same,GLP1 secretion stimulation,[11],-2.7% (inactive)
same,inhibition of viability,[12],-12% (inactive)
same,viability decrease (inhibition),[13],18.6% (inactive)
same,viability decrease (inhibition),[14],9.3% (inactive)
same,red/green cell ratio (normalised),[15],0.99 (inactive)
same,normalised cell number,[15]; [19],0.91
same,normalised cell number,[15]; [20],0.9
same,fold change,[16]; [21],1 (inactive) and 0.866 (inactive)
same,fold change,[16]; [22],0.334 and 1.75
same,cell count,[16]; [23],3140 and 9560
same,cell count,[16]; [24],3140 and 11000
same,z-score,[17]; [25],-0.199 (inactive) and 0.41 (inactive) and -0.18 (inactive)
same,z-score,[17]; [26],0.0831 and 0.15 and -0.741
same,remaining NAD,[18],10 nM (inactive)
CC1CC(OC(=O)c2ccccc2O)CC(C)(C)C1 (centres undefined),survival,[5],6 (inactive)
same,parasite load remaining,[6],86.4% (inactive) and 63% (inactive)
same,viability,[6],75.8% and 101%
same,nuclear beta-catenin stimulation,[7]; at 10 µM,1.8% (inactive)
same,nuclear beta-catenin stimulation,"[7]; stimulation, at 2 µM",-0.1%
same,insulin secretion stimulation,[8],0% (inactive)
same,viability decrease,[9],-63.6% (inactive)
same,tube area decrease,[10],4.9% (inactive)
same,GLP1 secretion stimulation,[11],-7.6% (inactive)
same,inhibition of viability,[12],9.33% (inactive)
same,viability decrease (inhibition),[13],6% (inactive)
same,viability decrease (inhibition),[14],-0.4% (inactive)
same,red/green cell ratio (normalised),[15],1.12 (inactive)
same,normalised cell number,[15]; [19],1.37
same,normalised cell number,[15]; [20],1.53
same,fold change,[16]; [21],0.96 (inactive) and 0.853 (inactive)
same,fold change,[16]; [22],0.489 and 3.24
same,cell count,[16]; [23],9060 and 10300
same,cell count,[16]; [24],9440 and 12000
same,z-score,[17]; [25],-0.66 (inactive)
same,z-score,[17]; [26],-0.623
same,remaining NAD,[18],10 nM (inactive)
